The text below walks through data of PubChem BioAssay AID651813 (National Center for Advancing Translational Sciences (NCATS), 2012).

The campaign covered roughly 2,100 compounds. About 1,100 (52%) were called active. Inconclusive results (about 27%) are left out. The call rests on the fitted dose curve; in most records, active means well fitted inhibition curve with a large enough effect; inconclusive means small, poorly fitted or top-dose-only effect; inactive means no such curve, though single readings can be large or run the other way. The set was probably picked from earlier hits. Some of the results follow.
Potency means the concentration at half of the fitted maximal effect.

Chain of DNA dC->dU-editing enzyme APOBEC-3G (Homo sapiens) (Q9HC16 whole entry, looked up): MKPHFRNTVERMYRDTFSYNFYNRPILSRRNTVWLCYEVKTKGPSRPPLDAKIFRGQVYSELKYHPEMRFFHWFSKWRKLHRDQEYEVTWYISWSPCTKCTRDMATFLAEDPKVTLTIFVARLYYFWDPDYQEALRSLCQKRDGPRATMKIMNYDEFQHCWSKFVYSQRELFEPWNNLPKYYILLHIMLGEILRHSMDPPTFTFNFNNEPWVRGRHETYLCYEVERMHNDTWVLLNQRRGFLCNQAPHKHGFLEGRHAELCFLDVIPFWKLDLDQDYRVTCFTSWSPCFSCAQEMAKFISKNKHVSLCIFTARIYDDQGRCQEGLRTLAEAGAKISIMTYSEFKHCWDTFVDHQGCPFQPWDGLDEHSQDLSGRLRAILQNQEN

In this experiment the target is DNA dC->dU-editing enzyme APOBEC-3G (Homo sapiens) (UniProt Q9HC16). The experiment in a line: qHTS for inhibitors of Vif-A3G interactions: Cherry picks counterscreen.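 Further: hits raise yellow fluorescence by blocking Vif-driven A3G-eYFP degradation; nearly all actives have a fitted effect of over 70% in size.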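 On max response: max response given as percent of control signal.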 The following applies: HeLa A3G-eYFP + Vif (tagged APOBEC3G with the HIV-1 protein that degrades it), eYFP fluorescence, 24 h. The source says:
The recent discovery and characterization of host restriction factors, which provide a potent defense to invading retroviruses, has provided new targets for antiviral drug development. APOBEC3G (A3G) and APOBEC3F (A3F) are potent cytidine deaminases that block HIV-1 replication; HIV-1 expresses the Vif protein, which counteracts A3G and A3F by binding to them and inducing their proteasomal degradation. The Vif-A3G and Vif-A3F interactions provide two potential targets for development of small molecules which can interfere with the ability of Vif to degrade A3G or A3F. […] To identify inhibitors that can interfere with Vif mediated degradation of A3G and A3F, we have developed Hela cell lines that stably express A3G or A3F tagged with eYFP at the C-terminal end (A3G-eYFP or A3F-eYFP, respectively) and Vif. In the absence of an inhibitor, Vif induces degradation of A3G-eYFP and A3F-eYFP, and the cells are not fluorescent. In the presence of an inhibitor, it is expected that Vif will be unable to degrade A3G-eYFP and/or A3F-eYFP, resulting in an increase in yellow fluorescence. In this counterscreen assay, Vif A3G was screened against the cherry picks ordered from the MLSMR. NIH Chemical Genomics Center [NCGC] NIH Molecular Libraries Probe Centers Network [MLPCN] MLPCN Grant: MH093245 Assay Submitter (PI): Vinay Pathak, National Cancer Institute
A3G-Vif cells were harvested from T225 flask and resuspended in phenol free OPTI-MEM medium with 5% FBS. Then 5 uL of 140,000 cells/mL resuspended cells was dispensed into each well of low base Aurora COC 1,536-well plates (black walled, clear bottom) using a Multidrop Combi dispenser. After overnight culture at 37 deg C with 5% CO2, a total of 23 nL of compounds at 5 selected concentrations from the NPC or positive control (2 mM stock of MG132) in DMSO was transferred to each well of the assay plate using a pintool (Kalypsys, San Diego, CA), and the plates were further incubated at 37 deg C with 5% CO2 for 24 hours. After that, the plates were measured on Acumen Explorer (TTP Lab Tech). The fluorescence was detected by 488 nm/Ex and […].
For the compound `CC(=O)Nc1ccc(-c2ccnc3c2CC(C)(C(=O)NCc2ccco2)O3)cc1` (stereo not given), the Potency is 7.04 µM (active).

For `COc1ccc(NS(=O)(=O)c2cc(NC(=O)c3ccc(=O)[nH]c3)ccc2N2CCCC2)cc1`, the Potency is 5.59 µM (active).

Consider `COc1ccc2c(c1)c1nc3ccccc3nc1n2Cc1ccc(OC)c(OC)c1`, for which the Potency was 25.9 µM (active).

As to `CCOc1cc(/C=C2\CCC/C(=C\c3cc(Cl)c(O)c(OCC)c3)C2=O)cc(Cl)c1O`, the Potency is 17.7 µM (active).

For the compound `COc1cc(/C=C2\COC/C(=C\c3cc(OC)c(OC)c(OC)c3)C2=O)cc(OC)c1OC`, the Potency was 3.14 µM (active).

Consider `NN=C1c2ccccc2C(=O)C1C(=O)C(c1ccccc1)c1ccccc1` (stereo not given), for which the Potency is 15.8 µM (active).

Regarding `O=C(NCc1ccco1)c1cccc2c1C(=O)c1ccc(N3CCC(Cc4ccccc4)CC3)cc1S2(=O)=O`, the Potency was 23.1 µM (active).

As to `COc1cccc(C2=CC(c3ccccc3)n3nnnc3N2)c1` (stereo not given), the Potency was 8.86 µM (active).

`C=C(C(=O)c1ccccc1)C(NC(C)(C)C)c1ccccc1` (stereo not given): the Potency was 14 µM (active).

`COc1cc(/C=C2\SC(=S)N(Nc3ncc(C(F)(F)F)cc3Cl)C2=O)ccc1O`: the Potency is 20.6 µM (active).

Consider `O=C1c2ccccc2C(=O)c2cc(N3CCCCC3)ccc21`, for which the Potency was 6.27 µM (active).

Take `CN(C)c1ccc(/C=C/c2nccc3ccccc23)cc1`: the Potency was 13 µM (active).

Turning to `CCCn1c(CN2CCN(C(=O)OCC)CC2)nc2cc(NC(=O)C(C)C)ccc21`, the Potency was 11.2 µM (active).

Turning to `COCc1ccc(O)c2ncccc12`, the max response was 15.6% (inactive).

As to `Cc1ccc(N=Cc2c(O)n(-c3nccs3)c(=O)c3ccccc23)c(C)c1`, the max response is -1.11% (inactive).

For the compound `COc1ccc(Cn2c(=O)cc(N)n(-c3ccccc3C)c2=O)cc1`, the Potency is 11.2 µM (active).

As to `COc1cccc(-c2cnc3c(NC=O)cc(-c4cc(OC)c(OC)c(OC)c4)cn23)c1`, the Potency was 9.94 µM (active).

In the case of `CCCCN1C(=O)/C(=C2/Sc3ccccc3N2C)S/C1=N\c1ncn[nH]1`, the Potency was 20.6 µM (active).

Turning to `CN1C(=O)/C(=C\c2ccc(N(C)C)cc2)OC1=S`, the Potency was 2.8 µM (active).

For the compound `Cc1cc2nc3c(=O)n(CCc4ccccc4)c(=O)[nH]c3nc2cc1N`, the Potency was 3.66 µM (active).

For `COc1ccc(OC)c(NS(=O)(=O)c2ccc(Cl)s2)c1`, the Potency was 12.5 µM (active).

On to `O=c1cc(-c2ccccc2)[nH]c2ccccc12`, for which the Potency is 3.14 µM (active).

With `COc1ccc(N(C)S(=O)(=O)c2cccc3cccnc23)c(OC)c1`, the Potency is 14 µM (active).

Regarding `CCCCN1C(=O)/C(=C/C=C2/CC(C)(C)CN2C)SC1=S`, the max response was 54.7% (inactive).

`O=C(O)c1ccc(-c2ccc(/C=N/Nc3ccc([N+](=O)[O-])cc3)o2)cc1`: the Potency was 15.8 µM (active).

In the case of `CC(/C=N/NC(=O)c1cc(-c2ccc3ccccc3c2)n[nH]1)=C\c1ccco1`, the Potency was 14 µM (active).

Take `CCc1cccc2c(C(O)c3c[nH]c4ccccc34)c[nH]c12` (stereo not given): the Potency is 20.6 µM (active).

`CCN(CC)CCCNc1ccc2ncn3c4ccc(O)cc4c(=O)c1c23`: the Potency is 23.1 µM (active).

As to `COc1ccc(NC(=O)C2Cc3c(-c4cccc(NC(C)=O)c4)ccnc3O2)cn1` (stereo not given), the Potency is 14 µM (active).

With `CCOc1ccc(CCNC(=O)c2ccc(Cn3c(=O)c4cccn4c4cccnc43)cc2)cc1`, the max response is -3.64% (inactive).

As to `COc1cc(CNCCSc2nnnn2C)ccc1OCc1c(F)cccc1Cl`, the max response was 28.9% (inactive).

Regarding `COc1cccc(N2CC(O)=C(c3nc4ccccc4s3)C2=N)c1`, the Potency was 7.9 µM (active).

Turning to `COc1ccc(/C=C/c2ccnc3ccccc23)c(OC)c1`, the Potency is 16.4 µM (active).

As for `O=C(COC(=O)C12CC3CC(CC(Cl)(C3)C1)C2)N1CCCCC1`, the max response was -19.2% (inactive).

As for `O=C(CSc1n[nH]c(-c2ccccn2)n1)Nc1ccc(Cl)cc1`, the max response is 17.5% (inactive).

In the case of `Cc1ccnc(NC(=O)Nc2ccc3c(c2)N(C)C(=O)CS3)c1`, the Potency is 2.59 µM (active).

Turning to `N#C/C=C/N1CCN(C(=O)c2ccco2)CC1`, the max response was -14.7% (inactive).

Turning to `COc1cc(NC(=O)c2ccco2)c(C(=O)OCC(=O)c2c[nH]c3ccccc23)cc1OC`, the max response is -2.18% (inactive).

With `CN(C)c1ccc(/C=C/c2ccnc3c(N)cccc23)cc1`, the Potency was 14.6 µM (active).

With `c1ccc(N=NC2=NN(c3ccccc3)CS2)cc1`, the max response is 20.9% (inactive).

`CC(=O)c1sc2nc(-c3cccs3)cc(C(F)(F)F)c2c1N`: the Potency is 13 µM (active).

On to `O=C(CC1CC2CCC1C2)Nc1nc(-c2ccccn2)cs1` (stereo not given), for which the max response was 10.6% (inactive).

Take `Cc1cc2nc(SCCOC(=O)Nc3cccc(Cl)c3)nc(C)c2cc1C`: the max response is 0.137% (inactive).

As for `COC(=O)Nc1ccc(S(=O)(=O)N2CCCc3ccccc32)cc1`, the Potency was 3.53 µM (active).

Turning to `CCCn1c(C2CCCN2c2nc(-c3cccc(Br)c3)cs2)nc2ccccc21` (stereo not given), the max response was -7.22% (inactive).

`Cc1nnc(NC(=O)c2sc3nc(-c4cccs4)cc(C(F)(F)F)c3c2N)s1`: the Potency is 2.59 µM (active).

Take `CC(C)NC(=S)N/N=C/c1sc(N2CCCCC2)nc1-c1cccs1`: the Potency was 20.6 µM (active).

On to `O=C1/C(=C\c2cc([N+](=O)[O-])ccc2O)SC(=S)N1Cc1ccc(Cl)cc1`, for which the Potency was 18.4 µM (active).

Consider `Cc1ccc(CSc2nc(-c3ccc(C(C)(C)C)cc3)nc3cc(=O)[nH]n23)cc1`, for which the max response is 28.6% (inactive).

As to `CCOc1cc(S(=O)(=O)NCc2ccc(OC)cc2)c(OCC)cc1-n1cnnn1`, the Potency was 8.86 µM (active).

Turning to `Cc1cc(C)n2nc(C(=O)N/N=C/c3c4ccccc4cc4ccccc34)nc2n1`, the Potency is 15.8 µM (active).

For `CC(=O)Nc1sc(/C(C#N)=C\c2cccc(Cl)c2)nc1-c1ccc(C)cc1`, the Potency was 4.61 µM (active).

For `CC1Sc2ccc(C(=O)NCc3ccccn3)cc2NC1=O` (stereo not given), the max response is 3.16% (inactive).

For the compound `Cc1cccc(OCCOc2ccccc2C=C(C#N)C#N)c1`, the Potency is 22.3 µM (active).

Regarding `COc1ccc(CNCC(=O)Nc2ccccc2-n2cccc2)cc1`, the Potency was 9.94 µM (active).

With `COc1ccc(-c2nnc(SCC(=O)NCc3ccccc3)nc2-c2ccc(OC)c(OC)c2)cc1OC`, the Potency is 2.59 µM (active).

As to `CC(=O)Nc1sc2c(c1-c1nc3ccccc3s1)CCN(C(C)C)C2`, the Potency was 18.4 µM (active).

With `COc1ccc(OCCCC(=O)N2CCN(S(=O)(=O)c3cccc(F)c3)CC2)cc1`, the max response was 2.87% (inactive).

Regarding `COc1cccc(/C(O)=C/c2nc3ccc(C(=O)NCCc4cccc(C)c4)cc3[nH]c2=O)c1`, the Potency was 13 µM (active).

As for `Cc1sc2ncnc(SCC(=O)NC(C)(C)C)c2c1C`, the max response was -17.9% (inactive).

Regarding `Cn1c(=O)[nH]c(=O)c2c1nc(Br)n2Cc1cccc(Br)c1`, the Potency was 7.04 µM (active).

Turning to `CCCn1nnc(NC(=S)NC(=O)c2ccccc2OC)n1`, the max response was 9.21% (inactive).

For the compound `COc1ccc(-c2c(C#N)c(N)nc(Sc3ccc(Cl)cc3)c2C#N)cc1`, the max response is -11.5% (inactive).

`COCCOC(=O)c1[nH]c2c(c1C)C(=O)CC(c1ccccc1)C2` (stereo not given): the Potency was 0.994 µM (active).

Take `CC1(C(=O)NCc2ccco2)Cc2c(-c3cccc(C(N)=O)c3)ccnc2O1` (stereo not given): the Potency was 7.04 µM (active).

`Nc1nn(-c2ccccc2)c(N)c1N=Nc1ccccc1`: the Potency was 8.86 µM (active).

Turning to `CCN(CC)c1ccc(/C=C/c2cccc[n+]2C)c(OC)c1`, the Potency was 7.04 µM (active).

`C=C1C(=O)O[C@@H]2[C@H]1[C@@H](OC(=O)/C(C)=C/C)C/C(C)=C\C(=O)/C=C(\C)[C@@H]2O`: the Potency was 15.8 µM (active).

`COc1cccc(/C=N/NC(=O)c2cc3c(OC)c(OC)ccc3[nH]2)c1OC`: the Potency was 7.9 µM (active).

As to `O=c1[nH]c2cc(Br)cnc2nc1/C=C(\O)c1ccc(F)cc1`, the Potency was 18.4 µM (active).

On to `COc1cc(N2CCCC2)c(OC)cc1/C=C(/C#N)c1ccc(Br)cc1`, for which the Potency was 1.64 µM (active).

For the compound `CCOC(=O)N1CCN(/C=C(\C#N)c2nc3ccccc3s2)CC1`, the Potency was 23.1 µM (active).

Turning to `COc1cc(/C=C(/C#N)c2nc3ccccc3[nH]2)ccc1OC(=O)c1ccco1`, the max response was 51.6% (inactive).

For the compound `O=C(NC(=S)Nc1ccccc1N1CCCCC1)c1ccccc1`, the max response is 8.17% (inactive).

Consider `COc1cc(/C=C(/C#N)c2nc3ccccc3[nH]2)ccc1OCC(=O)Nc1ccccc1C(C)C`, for which the Potency is 13 µM (active).

On to `O=C1c2cccc3c([N+](=O)[O-])ccc(c23)C(=O)N1c1ccccn1`, for which the max response is 54.4% (inactive).

With `Cc1ccc(S(=O)(=O)C(C#N)c2nc3ccccc3nc2N2CCCC2)cc1` (stereo not given), the Potency is 16.4 µM (active).

Consider `Cc1ccc(-c2cc(-c3ccco3)c3c(N)c(C(=O)NN)oc3n2)cc1`, for which the Potency was 23.1 µM (active).

As to `ClCC1NCC(c2ccccc2Cl)c2c1[nH]c1ccccc21` (stereo not given), the max response is -28% (inactive).

In the case of `COc1ccc(N/C=C/C(=O)c2cc(OC)c(OC)c(OC)c2)cc1`, the Potency was 0.886 µM (active).

Consider `CC[n+]1c(C=C2C=C(C)OC(C)=C2)sc2ccccc21`, for which the Potency is 4.11 µM (active).

Consider `CN(C)c1ccc(/C=C/c2ccnc3ccc(-c4ccccc4)cc23)cc1`, for which the Potency is 5.8 µM (active).

For `Cc1ccc(-c2nc3ncccc3o2)cc1NC(=O)c1ccc([N+](=O)[O-])o1`, the max response is 3.91% (inactive).

Take `Cc1cc(C)c(NC(=O)Cn2c(=O)n(Cc3ccc(C(=O)NCc4ccco4)cc3)c(=O)c3sccc32)c(C)c1`: the Potency was 18.4 µM (active).

Consider `O=C(O)CSc1c2ccccc2cc2ccccc12`, for which the max response is -3.73% (inactive).

Regarding `Fc1ccc(CNc2nc3ccccc3n3nnnc23)cc1`, the Potency is 23.1 µM (active).

Take `CC(OC(=O)/C(C#N)=C/c1ccc(N(C)C)cc1)C(=O)N(C)Cc1ccccc1` (stereo not given): the Potency was 23.1 µM (active).

Consider `COc1ccccc1N1N=C(c2ccc([N+](=O)[O-])cc2)CC1c1ccccc1` (stereo not given), for which the Potency is 1.25 µM (active).

With `CC(=O)Nc1sc(/C(C#N)=C/c2ccc(Cl)c(Cl)c2)nc1-c1ccc(C)cc1`, the Potency is 0.731 µM (active).

In the case of `COc1ccccc1-c1cc(C(=O)NN)[nH]n1`, the max response is 14.5% (inactive).
